From PubChem BioAssay
An excerpt weighted towards active compounds, which were near 19% of everything screened.
HT1080NT lethal = kills 2HG-producing HT-1080-NT fibrosarcoma cells; HT-1080-NT fibrosarcoma viability, CellTiter-Glo ATP luminescence, 48 h; Potency, µM (top dose mostly 46.1 µM), inactives show at the highest dose activity, negative = less viability, actives largely listed as cytotoxic; actives 1.6% (n = 360,000);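 also: NT is the 2HG producing partner of a matched IDH1 knockdown line; potency is read from the fitted curve at half-maximal effect; 0% = DMSO-treated cells and -100% = media-only wells without cells; nearly all actives have a fitted effect of over 55% in size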
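Compounds were tested in concentration-response format on HT-1080-NT cells for 48 hours at 37 degrees C. Cell viability came from CellTiter-Glo luminescence; curves were classified by r2, response magnitude and activity.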
DT40 TDP1 CPT = growth inhibition of DT40 Tdp1-/-;hTDP1 cells with camptothecin (screen for TDP1 inhibitors) | Potency, µM (doses to about 46.2 µM), for the others: top-dose activity change, negative = growth inhibition, hits mostly inhibitors | actives 12% (n = 420,000) | chicken DT40 Tdp1-/-;hTDP1 cells + 20 nM CPT, ATP luminescence, 48 h; also: potency is read from the fitted curve at half-maximal effect; nearly all actives have a fitted effect of over 55% in size
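Cell growth measured by CellTiter-Glo luminescence after a minimum 48 h, 37 C compound exposure with 20 nM CPT in Tdp1-knockout DT40 cells stably expressing hTDP1, seeded 400/well; qHTS titration format.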
IL-1B inflam inh = inflammasome signaling inhibition, IL-1 beta readout; AID 743279; activity change, % at 57.5 µM; actives 4.7% (n = 360,000); THP-1 LPS/ATP IL-1B secretion, AlphaLISA, 16 h; stronger effect = lower value; in the data active = activity change below about -50%; inconclusive = mostly about -30% to -49%
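Secreted IL-1B measured by AlphaLISA bead assay after 16 h compound exposure of THP-1 cells; compounds (final up to 57.5 uM) added 1 h before LPS (250 ng/mL) and ATP (1.25 mM) stimulation; lower signal means less secretion.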
HT1080 IDH1KD tx = kills HT-1080 cells with IDH1 knockdown. HT-1080 IDH1 knockdown viability, ATP luminescence, 48 h. Potency, µM (doses to about 46.1 µM), without a hit: at the highest dose activity, negative = toxicity, usual class: cytotoxic. actives 2% (n = 360,000). AID 686971;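 also: potency is read from the fitted curve at half-maximal effect; 0% = DMSO wells and -100% = cell-free medium wells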
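Assay cells: HT-1080 with IDH1 knockdown, 750 per well, RPMI/5% FBS. Exposure: 48 h at 37 °C following 2 h pre-incubation. Read: CellTiter-Glo luminescence; fitted concentration-response, curve class assigned.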
DT40 TDP1 no CPT = qHTS for Inhibitors of human tyrosyl-DNA phosphodiesterase 1 (TDP1): qHTS in cells in absence of CPT; DT40 Tdp1-/- hTDP1 cells, no CPT, ATP luminescence, 48 h; Potency, µM (doses to about 46.2 µM), without a hit: top-dose activity change, negative = growth inhibition, usual class: inhibitors; actives 15% (n = 420,000); also: potency is read from the fitted curve at half-maximal effect; nearly all actives have a fitted effect of over 55% in size
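Chicken DT40 Tdp1-/- cells stably complemented with human TDP1 were seeded at 400 cells/well with DMSO in place of 20 nM camptothecin. After compound pinning, cells grew at least 48 hr at 37 °C; viability read by CellTiter-Glo luminescence.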
Numbers without * were called inactive; u = inconclusive; x = not tested or not shown; [ ] = remark or other dose. Unless noted, calls follow the shape of the dose curve; as a rule, active = well fitted curve in the direction sought with a large enough effect; inconclusive = small, poorly fitted or top-dose-only effect, or another doubt; inactive = no such curve, though single readings can be large; an effect the other way counts as inactive or inconclusive. Unless noted, % is scaled to controls: 0 for no effect and ±100 for the full control effect.

SMILES | HT1080NT lethal | DT40 TDP1 CPT | IL-1B inflam inh | HT1080 IDH1KD tx | DT40 TDP1 no CPT
COc1cc(NC(=O)c2ccc(-c3ccc(F)c(F)c3)c3ccoc23)cc(OC)c1OC | -11% | 4.1µM* | -1 | -7% | 4.1µM*
Cc1ccc2c(C)nc(Nc3nc(CSc4nc5ccccc5s4)cc(=O)[nH]3)nc2c1 | 9% | u | 16 | 8% | 5.2µM*
COc1ccc(Cn2c(CO)cnc2SCc2ccc(C)cc2)cc1 | x | 18µM* | x | x | u
COc1ccc(Br)cc1CNC(=O)c1cc2c(=O)n(C)c3ccccc3c2s1 | x | 8% | x | x | -22%
CC(OC(=O)c1ccc(O)cc1)C(=O)Nc1nc(-c2ccccc2)cs1 (stereo not given) | -15% | u | 8 | -14% | u
CCOC(=O)/C=C/C(=O)Nc1ccc(S(=O)(=O)N(C)c2ccccc2)cc1 | u | 1.8µM* | -110* | 21µM* | u
CCn1c(-c2ccccc2)csc1=Nc1ccc(O)cc1 | -6% | u | -95* | -15% | u
O=c1[nH]c2cc3ccccc3cc2nc1-c1nnnn1C1CCCC1 | u | 5.2µM* | 0 | 16µM* | 3.7µM*
Cc1ccc(-n2nc(C(=O)N(C)c3ccccc3Cl)c3c4ccccc4n(C)c3c2=O)cc1 | x | 18µM* | x | x | 13µM*
Cn1c(O)c(N=NC(=O)C2COc3ccccc3O2)c2ccccc21 (stereo not given) | 0% | u | 24 | -3% | u
CCN1C(=O)[C@@H]2[C@@H](c3ccc(-c4ccc(C(C)=O)cc4)c(OC)c3)N3CCC[C@@]3(C(=O)OC)[C@@H]2C1=O | 0% | u | -14 | 0% | u
COc1ccc(C(C)(O)c2nc(-c3cccc(F)c3)cs2)cc1 (stereo not given) | u | u | 60 | u | u
COC(CC(=O)NNC(=S)Nc1ccc(Cl)cc1)OC | 3% | 18µM* | -7 | -1% | 18µM*
Cc1cc(Br)ccc1NC(=O)CN1CCN(c2ccccn2)CC1 | 12% | -9% | -2 | -8% | -25%
CC(C)(C)C(=O)Cn1ncc(Br)c(Br)c1=O | u | 4.6µM* | -100* | u | 1.8µM*
O=C(NNC(=O)C1C2CCCCC21)c1coc(=O)c(Br)c1 (stereo not given) | -1% | 4.1µM* | 10 | 0% | 4.1µM*
Cc1cc(C)c(OCC(=O)NCCCn2nc(C)cc2C)c(C)c1 | -3% | u | 18 | 0% | u
Cc1ccnc(NC(=O)c2cccc(S(=O)(=O)N3CCCC3)c2)c1 | -2% | -2% | 33 | 10% | 15%
Cc1ccc(NS(=O)(=O)c2ccc3c(c2)CCCN3C(=O)C2CCC2)cc1Cl | x | u | x | x | 23µM*
CNC(=S)N/N=C/c1cn(CCOc2cccc(OC)c2)c2ccccc12 | -16% | 8.2µM* | -8 | -10% | 13µM*
CC(C)Cc1nc2ccccc2[nH]1 | 2% | 20% | 1 | 4% | -17%
N#Cc1c2n(c3c(=O)n(Cc4ccccc4Cl)cnc13)CCCCC2 | -5% | 18µM* | -21 | -19% | u
COc1ccc(S(=O)(=O)NC(C(=O)OCC(=O)Nc2ccc(N3CCOCC3)cc2)C(C)C)cc1 (stereo not given) | 1% | -24% | 17 | -10% | u
Cc1cnc(C)c(-c2ccc(O)c(CN3CCN(C=O)CC3)c2)n1 | x | 11% | x | x | 9%
Cc1ccc(NC(=O)C(=O)NCC(c2ccc3c(c2)OCO3)N2CCN(C)CC2)cc1C (stereo not given) | x | 16µM* | x | x | u
SMILES | HT1080NT lethal | DT40 TDP1 CPT | IL-1B inflam inh | HT1080 IDH1KD tx | DT40 TDP1 no CPT
CCc1ccc(NC(=O)C2CCN(S(=O)(=O)c3cccc(-c4noc(C)n4)c3)CC2)cc1 | x | 21µM* | x | x | 15µM*
COc1cc(NC(=O)c2ccc(C(C)(C)C)cc2)c(OC)cc1NC(=O)CN1CCCCC1 | 0% | u | -23 | -2% | 21µM*
C[C@@H]1[C@H](c2ccccc2)OCCS(=O)(=O)N1Cc1ccc(Cl)cc1 | x | 11µM* | x | x | 10µM*
CC(=O)Nc1ccc(NC(=O)c2csc([C@@H]3C[C@H](O)[C@@H](CO)O3)n2)cc1 | 24% | -14% | 34 | 18% | -11%
CCN1CC=C2C(C1)C(c1ccc(Cl)s1)C(C#N)=C(N)C2(C#N)C#N (stereo not given) | 0% | 16µM* | -4 | -8% | u
CCC(=O)N(c1nnc(SCC(=O)Nc2ccc(N3CCOCC3)cc2)s1)C1CC1 | 7% | -5% | 3 | 15% | 21%
Cc1cc(C)c2cc(C)c3nnc(SCC(=O)NCc4ccc5c(c4)OCO5)n3c2c1 | -2% | u | -59* | -3% | u
Cc1ccc2c(C(=O)N3CCN(c4ccccc4)CC3)cc(-c3cccnc3)nc2c1C | u | u | -64* | 23µM* | 13µM*
CC1CCC2(CC1)NC(=O)N(Cc1cccc(C(F)(F)F)c1)C2=O (stereo not given) | -5% | 18µM* | 24 | -17% | u
NC(=O)c1ccc(NC(=O)COC(=O)C2CC(=O)N(Cc3ccccc3)C2)cc1 (stereo not given) | 10% | 0% | 33 | 7% | 18%
Cc1ccc2nc(-c3ccccn3)c(Nc3ccccc3C)n2c1 | 13µM* | 16µM* | 72 | 13µM* | 10µM*
COc1cc(/C=C/c2nc3ccccc3c(=O)[nH]2)cc(Cl)c1O | 6% | 1% | -1 | 7% | -7%
O=C(COC(=O)Cc1c[nH]c2ccccc12)Nc1cc(S(=O)(=O)N2CCOCC2)ccc1Cl | 0% | -7% | 23 | 0% | u
COc1ccccc1NC(=O)C(=O)c1cn(CC(=O)N2CCOCC2)c2ccccc12 | -7% | u | -13 | 2% | 21µM*
O=C(COC(=O)c1ccc(Cl)nc1)NNC(=O)c1ccc(Br)cc1 | 3% | 0% | 6 | -4% | 16%
CC1(C(=O)NS(=O)(=O)C2CC2)CCCN(C(=O)c2ccccc2C(F)(F)F)C1 (stereo not given) | 1% | 6.5µM* | -5 | 10% | 5.8µM*
COc1ccc(NC(=O)c2oc3ccccc3c2NC(=O)C23CC4CC(CC(C4)C2)C3)c(OC)c1 | x | -23% | x | x | 23µM*
CC(=O)c1cccc(NC(=O)Cn2c(-c3cncs3)nc3ccccc32)c1 | x | -2% | x | x | u
CCOC(=O)C1(C)CCCCCN1C(=O)c1ccc(SC(F)(F)F)cc1 (stereo not given) | 18% | u | 12 | 18% | u
Cn1c2c(c(=O)[nH]c1=O)C(c1cccc(O)c1)C1=C(N2)c2ccccc2C1=O (stereo not given) | -21% | 7.3µM* | 19 | u | 8.2µM*
C[C@H]1COC(=O)[C@H](Cc2ccc(F)cc2)C/C=C\C[C@@H](CC(=O)N(CCO)Cc2ccccc2)C(=O)N1 | 2% | 15µM* | -6 | 0% | 21µM*
CC(O)CSc1nc2c(c(=O)[nH]c(=O)n2C)n1Cc1ccccc1 (stereo not given) | 7% | -22% | -5 | -5% | -1%
